Measurements: PubChem BioAssay
The source made the active and inactive calls. Unless noted, no rule for the calls is given here.

Columns and labels:
[1] = A549 cell viability effects, profiling panel, calcein-AM fluorescence, 48 h, basal (AID 1162); conditions: higher = more signal; also: test concentration not given here
[2] = adipocyte viability effects, profiling panel, cell-based, 3T3-L1 adipocytes, calcein-AM fluorescence, 48 h, basal (AID 1163); conditions: 3T3-L1 adipocytes viability, higher = more signal; also: test concentration not given here
[3] = HepG2 cell viability effects, profiling panel, calcein-AM fluorescence, 48 h, basal (AID 1164); conditions: higher = more signal; also: test concentration not given here
[4] = MM1S cell viability effects, profiling panel, calcein-AM fluorescence, 48 h, basal (AID 1165); conditions: higher = more signal;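 also: viability of MM1S multiple myeloma cells under basal unstimulated conditions; test concentration not given here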
[5] = basal RPMI8226 viability, no added stimulus, profiling panel, cell-based, calcein-AM fluorescence, 48 h, PK04 Diversity Set (AID 1166); conditions: RPMI8226 myeloma viability, higher = more signal;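 also: cells grown under basal conditions without added stimulus; test concentration not given here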
[6] = basal HepG2 mitochondrial membrane potential changes, profiling panel, cell-based, JC-1 fluorescence, 24 h, 100 nL compound (AID 1167); conditions: higher = more signal; also: test concentration not given here
[7] = basal 3T3-L1 adipocyte mitochondrial potential changes, profiling panel, cell-based, JC-1 fluorescence, 3T3-L1 adipocytes, 24 h, 100 nL compound (AID 1168); conditions: JC-1 mitochondrial fluorescence, higher = more signal, called active from +8 up or from −8 down; also: test concentration not given here
[8] = basal RPMI8226 mitochondrial membrane potential changes, profiling panel, cell-based, JC-1 fluorescence, 24 h, 100 nL compound (AID 1169); conditions: RPMI8226 myeloma, JC-1 mitochondrial potential fluorescence, higher = more signal; also: test concentration not given here
[9] = basal MM1S mitochondrial membrane potential changes, profiling panel, cell-based, JC-1 fluorescence, 24 h, 100 nL compound (AID 1170); conditions: higher = more signal; also: test concentration not given here
[10] = A549 lung cancer cell viability effects, profiling panel, resazurin fluorescence, 24 h, PK04 Diversity Set (AID 1171); conditions: higher = more signal, called active from +8 up or from −8 down; also: test concentration not given here
[11] = HepG2 liver cancer cell viability effects, profiling panel, resazurin fluorescence, 24 h, PK04 Diversity Set (AID 1172); conditions: higher = more signal; also: test concentration not given here
[12] = basal S. cerevisiae growth modulation, no modifier, primary screen, OD600, strain BY4716, 24 h, basal condition (AID 1173); conditions: OD600, 24 h, higher = more signal, called active from +8 up or from −8 down
[13] = MM1S myeloma cell viability, profiling panel, resazurin fluorescence, basal, 24 h, PK04 Diversity Set (AID 1174); conditions: higher = more signal, called active from +8 up or from −8 down;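 also: MM1S multiple myeloma cell line; test concentration not given here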
[14] = biological target: Dihydroorotate dehydrogenase (quinone), mitochondrial (Plasmodium falciparum (isolate 3D7)) (UniProt Q08210); assay: PfDHODH enzyme inhibitors, primary screen, biochemical, C-terminal His tag, absorbance 600 nm (AID 1175); conditions: DCIP absorbance 600 nm, higher = more signal, called active from +8 up or from −8 down;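 also: recombinant parasite enzyme with a five histidine tag at its C terminus; test concentration not given here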
[15] = P. aeruginosa biofilm formation inhibitors, primary screen, strain PAO1, LB-PBS medium, absorbance 600 nm (AID 1176); also: test concentration not given here; conditions: P. aeruginosa PAO1 growth/biofilm, A600, 12 h; higher = more signal
[16] = S. cerevisiae RM11-1a growth modifiers, primary screen, strain RM11-1a, OD600, basal, 24 h (AID 1177); conditions: OD600, 24 h, higher = more signal, called active from +8 up or from −8 down;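 also: cultures grown under basal conditions with no added stressor; test concentration not given here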
[17] = E. coli acrAB mutant growth effects, primary screen, E. coli filamentation inducers, strain DRC39, OD650, 24 h (AID 1178); conditions: higher = more signal, called active from +8 up or from −8 down;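 also: growth measured as culture turbidity by optical density at 650 nm; test concentration not given here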
[18] = E. coli acrAB mutant growth effects, primary screen, E. coli filamentation inducers, strain DRC39, OD650, 48 h (AID 1179);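 also: screen aims at cell division blockers that make cells filament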; conditions: E. coli DRC39 delta-acrAB growth, higher = more signal, called active from +8 up or from −8 down
[19] = RPMI8226 myeloma cell viability, profiling panel, resazurin fluorescence, basal, 24 h, PK04 Diversity Set (AID 1180); conditions: higher = more signal;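 also: RPMI8826 multiple myeloma cell line at 5000 cells per well; test concentration not given here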
[20] = biological target: E3 ubiquitin-protein ligase XIAP (Homo sapiens) (UniProt P98170); assay: XIAP binders, primary screen, biophysical, small-molecule microarray, fluorescence 635 nm (AID 1181); conditions: small-molecule microarray binding, higher = more signal;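 also: score merges 667 nm emission and signal to noise over triplicate slides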
E3 ubiquitin-protein ligase XIAP (Homo sapiens), sequence (P98170 whole entry, looked up): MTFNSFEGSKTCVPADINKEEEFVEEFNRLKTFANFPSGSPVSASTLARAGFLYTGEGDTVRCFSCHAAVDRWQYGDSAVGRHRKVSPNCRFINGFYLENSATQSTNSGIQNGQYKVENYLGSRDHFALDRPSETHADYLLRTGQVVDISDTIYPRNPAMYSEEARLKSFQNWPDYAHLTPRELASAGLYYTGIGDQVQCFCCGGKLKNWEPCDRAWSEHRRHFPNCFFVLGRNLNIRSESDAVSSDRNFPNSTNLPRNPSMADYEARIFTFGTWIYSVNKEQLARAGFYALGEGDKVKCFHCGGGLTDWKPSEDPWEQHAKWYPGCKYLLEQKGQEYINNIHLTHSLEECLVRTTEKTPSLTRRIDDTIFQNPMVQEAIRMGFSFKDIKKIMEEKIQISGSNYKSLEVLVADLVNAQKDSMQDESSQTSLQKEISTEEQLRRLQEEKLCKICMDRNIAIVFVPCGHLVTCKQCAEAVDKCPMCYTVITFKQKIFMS

Dihydroorotate dehydrogenase (quinone), mitochondrial (Plasmodium falciparum (isolate 3D7)), sequence (Q08210 whole entry, looked up): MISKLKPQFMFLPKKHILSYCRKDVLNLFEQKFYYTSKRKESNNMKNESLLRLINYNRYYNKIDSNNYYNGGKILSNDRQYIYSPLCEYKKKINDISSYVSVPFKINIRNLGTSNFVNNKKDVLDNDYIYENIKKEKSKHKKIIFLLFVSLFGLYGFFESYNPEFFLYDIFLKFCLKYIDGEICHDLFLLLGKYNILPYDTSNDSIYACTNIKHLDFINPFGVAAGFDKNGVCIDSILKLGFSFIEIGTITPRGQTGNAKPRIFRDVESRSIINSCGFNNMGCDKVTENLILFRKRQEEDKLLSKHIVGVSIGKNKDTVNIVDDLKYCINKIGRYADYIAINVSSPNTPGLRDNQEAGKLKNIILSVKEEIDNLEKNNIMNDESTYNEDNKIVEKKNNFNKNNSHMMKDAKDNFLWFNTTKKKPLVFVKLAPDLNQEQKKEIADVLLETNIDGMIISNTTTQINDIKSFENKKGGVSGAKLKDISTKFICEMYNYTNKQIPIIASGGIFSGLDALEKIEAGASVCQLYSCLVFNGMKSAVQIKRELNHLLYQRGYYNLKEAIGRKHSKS

[N-]=[N+]=NCc1ccccc1[C@H]1OC(c2ccc(OCCCO)cc2)=N[C@@]1(Cc1ccccc1)C(N)=O
z-score [1]: 0.267 | z-score [2]: 0.514 | z-score [3]: 1.63 | z-score [4]: -0.0987 | z-score [5]: 0.317 | z-score [6]: 1.19 | z-score [7]: 0.593 (inactive) | z-score [8]: -0.418 | z-score [9]: -1.01 | z-score [10]: 1.16 (inactive) | z-score [11]: 1.16 | z-score [12]: -3.32 (inactive) | z-score [13]: -0.0284 (inactive) | composite z-score [14]: -0.174 (inactive) | z-score [15]: -0.195 (inactive) | z-score [16]: 1.01 (inactive) | z-score [17]: 0.961 (inactive) | z-score [18]: 0.195 (inactive) | z-score [19]: -0.373 | composite z-score [20]: -0.124

CC(C)N1C(=O)c2ccccc2[C@](C)(C(=O)O)[C@@H]1c1ccc(CO)cc1
z-score [1]: -0.786 | z-score [2]: 0.0073 | z-score [3]: -0.876 | z-score [4]: 0.0364 | z-score [5]: 0.0868 | z-score [6]: 0.0703 | z-score [7]: 0.597 (inactive) | z-score [8]: 0.663 | z-score [9]: -0.188 | z-score [10]: 0.069 (inactive) | z-score [11]: 0.536 | z-score [12]: -0.942 (inactive) | z-score [13]: -0.0713 (inactive) | composite z-score [14]: -0.218 (inactive) | z-score [15]: 0.332 (inactive) | z-score [16]: 0.595 (inactive) | z-score [17]: 0.0212 (inactive) | z-score [18]: 0.421 (inactive) | z-score [19]: 0.125 | composite z-score [20]: 0.0767

COCCOC(=O)N1C(=O)[C@@]2(c3ccccc31)[C@H](c1ccc(OCCO)cc1)N1[C@H](c3ccccc3)[C@H](c3ccccc3)OC(=O)[C@H]1[C@@H]2C(=O)NC[C@H](O)c1ccccc1
z-score [1]: -0.332 | z-score [2]: 0.754 | z-score [3]: 0.349 | z-score [4]: -0.991 | z-score [5]: -2.39 | z-score [6]: -0.32 | z-score [7]: 0.988 (inactive) | z-score [8]: 0.199 | z-score [9]: -0.864 | z-score [10]: -1.16 (inactive) | z-score [11]: 0.37 | z-score [12]: 1.96 (inactive) | z-score [13]: -0.261 (inactive) | composite z-score [14]: -1.93 (inactive) | z-score [15]: 2.32 (inactive) | z-score [16]: 2.94 (inactive) | z-score [17]: 0.271 (inactive) | z-score [18]: 0.193 (inactive) | z-score [19]: -0.25 | composite z-score [20]: -0.148

COCCCNC(=O)[C@@H]1c2ccccc2C(=O)N(c2ccc(C)cn2)[C@H]1c1ccc(CO)cc1
z-score [1]: 0.212 | z-score [2]: 1.23 | z-score [3]: -0.357 | z-score [4]: -1.04 | z-score [5]: -0.57 | z-score [6]: -0.569 | z-score [7]: -0.916 (inactive) | z-score [8]: 0.83 | z-score [9]: 0.484 | z-score [10]: -0.708 (inactive) | z-score [11]: -1.23 | z-score [12]: 0.357 (inactive) | z-score [13]: 0.507 (inactive) | composite z-score [14]: 0.293 (inactive) | z-score [15]: 0.242 (inactive) | z-score [16]: 0.169 (inactive) | z-score [17]: -0.541 (inactive) | z-score [18]: -0.856 (inactive) | z-score [19]: 0.162 | composite z-score [20]: -0.195

COc1ccc([Si](C)(C)[C@@H]2[C@@H](CC(=O)N3Cc4ccccc4C[C@H]3CO)O[C@]3(C(=O)N(Cc4cccc(N5CCCCC5=O)c4)c4ccccc43)[C@H]2C)cc1
z-score [1]: -0.824 | z-score [2]: 1.85 | z-score [3]: -1.27 | z-score [4]: -1.55 | z-score [5]: -3.36 | z-score [6]: -0.157 | z-score [7]: 0.472 (inactive) | z-score [8]: -0.901 | z-score [9]: -0.398 | z-score [10]: -2.68 (inactive) | z-score [11]: -1.16 | z-score [12]: 0.0062 (inactive) | z-score [13]: -3.09 (inactive) | composite z-score [14]: -1.02 (inactive) | z-score [15]: 0.331 (inactive) | z-score [16]: 1.98 (inactive) | z-score [17]: -0.453 (inactive) | z-score [18]: -0.878 (inactive) | z-score [19]: -2.15 | composite z-score [20]: -0.148

CCCc1cc2c(n1Cc1ccc(OC)cc1)C(C)C1CN(C(=O)c3ccccc3)C(C)(C(=O)OC)C21 (stereo not given)
z-score [1]: -0.923 | z-score [2]: 0.431 | z-score [3]: -0.815 | z-score [4]: -2.74 | z-score [5]: -4.66 | z-score [6]: 2.08 | z-score [7]: -1.82 (inactive) | z-score [8]: -0.157 | z-score [9]: -1.61 | z-score [10]: -0.535 (inactive) | z-score [11]: -1.34 | z-score [12]: 1.08 (inactive) | z-score [13]: -1.69 (inactive) | composite z-score [14]: -0.118 (inactive) | z-score [15]: 1.21 (inactive) | z-score [16]: 0.864 (inactive) | z-score [17]: -1.09 (inactive) | z-score [18]: -0.395 (inactive) | z-score [19]: -1.7 | composite z-score [20]: 0.493

COc1cc(C(O)C2C=CC3C(=O)N(C)C(=O)C3N2NC(=O)OC(C)(C)C)cc(OC)c1OC (stereo not given)
z-score [1]: -1.58 | z-score [2]: -0.785 | z-score [3]: -0.884 | z-score [4]: -2.19 | z-score [5]: -0.907 | z-score [6]: -1.66 | z-score [7]: -0.321 (inactive) | z-score [8]: -0.872 | z-score [9]: 0.415 | z-score [10]: -0.679 (inactive) | z-score [11]: -1.22 | z-score [12]: 1.74 (inactive) | z-score [13]: -0.976 (inactive) | composite z-score [14]: 0.0277 (inactive) | z-score [15]: 0.847 (inactive) | z-score [16]: 0.796 (inactive) | z-score [17]: -1.01 (inactive) | z-score [18]: -0.503 (inactive) | z-score [19]: -1.24 | composite z-score [20]: 0.085

COc1ccc(CCNC(=O)[C@@H]2c3ccccc3C(=O)N(Cc3ccccc3)[C@H]2c2ccc(CO)cc2)cc1
z-score [1]: 2.96 | z-score [2]: 1.29 | z-score [3]: 2.44 | z-score [4]: -0.913 | z-score [5]: 1.02 | z-score [6]: 2.56 | z-score [7]: 1.26 (inactive) | z-score [8]: -0.192 | z-score [9]: -0.502 | z-score [10]: 0.577 (inactive) | z-score [11]: 0.713 | z-score [12]: -0.996 (inactive) | z-score [13]: -2.71 (inactive) | composite z-score [14]: -0.489 (inactive) | z-score [15]: 0.801 (inactive) | z-score [16]: -0.539 (inactive) | z-score [17]: 1.62 (inactive) | z-score [18]: 1.78 (inactive) | z-score [19]: -0.648 | composite z-score [20]: -0.0272
